Source: PubChem BioAssay (National Center for Advancing Translational Sciences (NCATS))
A selection: hits, their analogues and other compounds. The true share with any hit is near 9%.
KinaseGlo FLuc: blocks Kinase-Glo luciferase, a counter-screen artifact; actives 0.28% (n = 200,000); Q27757; AID 1379; Kinase-Glo luciferase, ATP luminescence, 8 min; Potency, µM (highest dose often 38.3 µM), without a hit: at the highest dose activity change, negative = inhibition, hits mostly inhibitors; further: on the % scale 0 is the no-effect control and ±100 the full control effect; nearly all actives have a fitted effect of over 60% in size
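Kinase-Glo luciferase light output from ATP and luciferin was measured with 10 uM ATP, within the enzyme's linear range. Buffer: 50 mM imidazole pH 7.2, 50 mM KCl, 7 mM MgCl2, 0.01% Tween 20, 0.05% BSA; luminescence read after 8 min at ambient temperature.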
HTT ATP protect: protects HTT-Q103 PC12 cells, measured by ATP | PC12 HTT-Q103 induced, cytoprotection, ATP luminescence, 40 h | Potency, µM (series often up to 56.4 µM), for inactives: cytoprotection (ATP increase), usual class: activators | actives 0.14% (n = 230,000) | AID 1471; further: % of control where 0% means no effect; nearly all actives have a fitted effect of over 45% in size
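PC12 cells stably carrying ecdysone-inducible Htt exon 1 (Q103)–GFP were induced with 100 nM tebufenozide (final) alongside library compounds in a dose series. Cytoprotection was scored as retained ATP by ATPlite luminescence.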
ALDH1A1 inh: blocks purified human ALDH1A1 activity; P00352; AID 1030; actives 7.3% (n = 220,000); Potency, µM (highest dose often 75.3 µM), for inactives: at the highest dose activity, negative = inhibition, actives largely listed as inhibitors; Purified ALDH1A1, NADH fluorescence, propionaldehyde substrate; active means well fitted inhibition curve with a large enough effect, not every such curve was filed as active; inconclusive means small, poorly fitted or top-dose-only effect, or another doubt; inactive means no such curve, though single readings can be large or run the other way;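 further: plate controls were no enzyme wells and a reference inhibitor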
Target sequence (P00352 whole entry, looked up): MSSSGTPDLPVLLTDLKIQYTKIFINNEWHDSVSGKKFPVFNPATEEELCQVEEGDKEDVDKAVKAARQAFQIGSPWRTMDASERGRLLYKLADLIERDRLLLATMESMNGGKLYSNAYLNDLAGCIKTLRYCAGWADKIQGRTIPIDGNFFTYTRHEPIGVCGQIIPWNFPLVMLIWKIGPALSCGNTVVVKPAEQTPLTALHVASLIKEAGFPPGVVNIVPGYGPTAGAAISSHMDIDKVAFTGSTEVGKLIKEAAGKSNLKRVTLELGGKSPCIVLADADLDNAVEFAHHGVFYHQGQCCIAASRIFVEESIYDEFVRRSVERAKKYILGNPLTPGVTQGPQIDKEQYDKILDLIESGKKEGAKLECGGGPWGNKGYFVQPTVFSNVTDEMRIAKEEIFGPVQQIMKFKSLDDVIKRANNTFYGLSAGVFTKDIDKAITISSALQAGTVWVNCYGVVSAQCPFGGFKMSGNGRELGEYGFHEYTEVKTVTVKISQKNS
LMNA splice mod: modulators of lamin A splicing; Potency, µM (top dose mostly 46.1 µM), without a hit: at the top dose ratio change, negative = inhibition, most hits filed as inhibitors; AID 1487; HeLa LMNA splicing GFP/RFP minigene ratio, 48 h; actives 0.01% (n = 200,000); active means well fitted inhibition curve with a large enough effect in the signal ratio, with a control signal flat, not every such curve was filed as active; inconclusive means small, poorly fitted or top-dose-only effect, or effect the other way, or a change in a side signal; the % refers to the signal ratio; further: on the % scale 0 is the no-effect control and ±100 the full control effect
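Read-out is the ratio of GFP to DsRed2 object intensity, acquired by 488 nm laser-scanning cytometry on HeLa lamin A-EGFP minigene reporter cells. Compound incubation 48 hrs at 37 °C in Opti-MEM with 2% FBS; DMSO 0.5% final.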
HTT aggregate: mutant huntingtin aggregation inhibition | PC12 HttQ103-GFP aggregates, Acumen cytometry, 40 h | Potency, µM (series often up to 46.1 µM), for inactives: at the top dose activity change, negative = inhibition, hits mostly inhibitors | actives 1.1% (n = 220,000); further: on the % scale 0 is the no-effect control and ±100 the full control effect; nearly all actives have a fitted effect of over 60% in size
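Multiplexed with ATP-based cell death, this channel scores GFP aggregates in PC12 cells expressing inducible HTTex1-Q103-GFP. Induction used 100 nM tebufenozide; compounds were tested in concentration series.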
HPGD inh: inhibitors of human 15-hydroxyprostaglandin dehydrogenase (HPGD); Potency, µM, for the others: at the highest dose activity change, negative = inhibition, actives largely listed as inhibitors; P15428; actives 4.3% (n = 150,000); purified HPGD, NADH fluorescence kinetic, PGE2 substrate; active means well fitted inhibition curve with a large enough effect, not every such curve was filed as active; inconclusive means small, poorly fitted or top-dose-only effect, or another doubt; inactive means no such curve, though single readings can be large or run the other way; further: on the % scale 0 is the no-effect control and ±100 the full control effect
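NADH formation kinetics: reaction with 30 uM PGE2 and 1 mM NAD+ (final), 20 nM enzyme, Tris-HCl pH 8 with Tween 20, after 15 min compound preincubation at room temperature. Fluorescence change, last versus first of five reads.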
Numbers without * were called inactive; u = inconclusive; x = no result shown; [ ] = remark or other dose. Unless noted, the call rests on the fitted dose curve; in most records, active means well fitted curve in the direction sought with a large enough effect; inconclusive means small, poorly fitted or top-dose-only effect, or another doubt; inactive means no such curve, though single readings can be large; an effect the other way counts as inactive or inconclusive. Potency means the concentration at half of the fitted maximal effect.

SMILES	KinaseGlo FLuc	HTT ATP protect	ALDH1A1 inh	LMNA splice mod	HTT aggregate	HPGD inh
Cc1ccc(C(C[N+](=O)[O-])Sc2ccc(N)cc2)cc1 (configuration not stated)	x	-14%[10 µM]	4µM*	x	2%[9.22 µM]	x
NNC(=O)CNC(=O)c1ccccc1F	1%	-4%[10 µM]	3%	-8%	-7%	-10%
COc1ccc(-c2cn3c(C)c(C(=O)Nc4cc(NC(C)=O)ccc4OC)sc3n2)cc1	2%	-14%[10 µM]	u	u	-2%	u
O=C(NC(=S)Nc1ccc2c(c1)OCCO2)c1ccccc1F	-3%	-39%	u	11%[46 µM]	-4%	x
CC(=O)OCC1(C)CN(c2ccccc2)NC1=O (configuration not stated)	-2%	-32%	10µM*	x	-1%	x
NS(=O)(=O)c1ccc(NC(=S)Nc2ccc(C(=O)N3CCCCC3)cc2)cc1	x	-16%	18µM*	x	-1%	x
S=C(c1ccc(-c2ccccc2Cl)o1)N1CCCCC1	-2%	-32%[10 µM]	u	u	u	28µM*
CCOC(=O)C1(CCOc2ccccc2)CCN(Cc2cnc(C)s2)CC1	x	4%[10 µM]	16µM*	x	7%[9.22 µM]	x
Cc1cc(C(=O)COc2cc(F)ccc2[N+](=O)[O-])c(C)n1C1CC1	-1%	-15%[10 µM]	-15%	u	26%	x
Cc1cc2nnc(SC3CCCCN(C(=O)c4ccc(F)cc4)C3=O)n2c2ccccc12 (configuration not stated)	-7%	-30%	18µM*	-2%	11%	u
COc1ccc(S(=O)(=O)N(C)CC(=O)Nc2ccccc2OC)cc1C	-2%	0%[0.074 µM]	-2%	-8%	-9%	-2%
Cc1ccc(Cl)cc1N1CCN(S(=O)(=O)c2ccc3c(c2)oc(=O)n3C)CC1	0%	5%	6%	u	-23%	-6%
O=C1C=C(Nc2ccccc2)C(=O)c2ccccc21	-28%	-134%	u	u	11µM*	x
CCn1cc(C(=O)OCC(=O)c2cc(C)n(-c3ccc(OC(F)F)cc3)c2C)c(=O)c2ccc(C)nc21	0%	-12%[10 µM]	10µM*	1%	-13%	-8%
Cc1nnc(N(C)C(=O)Cc2ccc3c(c2)OCO3)s1	-1%	2%[10 µM]	-5%	-10%	-17%	-17%
CCOC(=O)C1(CCOc2ccccc2)CCN(Cc2ccc3nonc3c2)CC1	8%	24%[10 µM]	28µM*	x	6%[9.22 µM]	x
Cc1ccc2cc(CN(Cc3ccc(F)cc3)Cc3nnnn3C3CCCC3)c(=O)[nH]c2c1	1%	-6%[1.9 µM]	14µM*	4%	25µM*	-26%
Cc1cccc(N2CCN(Cc3nc(CC4CC4)no3)CC2)n1	1%	12%[10 µM]	7%	19%[46 µM]	2%[9.22 µM]	x
CC(=O)N1CCc2c(sc(NC(=O)CSc3ccccc3)c2-c2nc3ccccc3s2)C1	x	x	x	18%[46 µM]	x	x
Cc1cccc(NCc2ccc(O)c3ncccc23)c1C	-1%	13%[10 µM]	10µM*	u	8%[9.22 µM]	x
COc1ccccc1NC(=O)C1=C(C)NC(SCC(=O)c2ccccc2)=C(C#N)C1c1ccco1 (configuration not stated)	-1%	-14%[10 µM]	14µM*	-5%	7%	u
O=C(CSCCSCC(=O)c1ccco1)c1ccco1	-3%	-3%[10 µM]	22µM*	10%	10%	u
CCN(c1cccc(C)c1)S(=O)(=O)c1ccc(OC)c([N+](=O)[O-])c1	-1%	2%[10 µM]	25µM*	29%[46 µM]	-7%[9.22 µM]	x
COc1ccccc1N1CCN(C(=O)/C=C/c2cccs2)CC1	-2%	-7%[10 µM]	u	0%	u	-14%
CCCC(=O)n1nc(-c2ccc(Cl)cc2)nc1SC	1%	-20%	-14%	5%	-20%	-27%
CSc1ccccc1NC(=O)COc1ccc(Cl)cc1	3%	16%[10 µM]	-13%	u	-18%	28µM*
C=CCNc1nc(-c2cccs2)c(CC(=O)O)s1	x	-4%[10 µM]	x	x	-11%[9.22 µM]	x
O=C(CCn1cnc2ccccc21)N/N=C/c1ccc(O)cc1	-1%	12%[10 µM]	u	5%	10%	u
O=C1NCCCc2c1oc1cc(Br)c(O)c(Br)c21	4%	-22%	4µM*	u	u	-23%
